PubChem BioAssay (NCI)
About 79,000 compounds went through this panel and 15% of them were active in at least one assay; those are over-represented in the sample as a whole. The source made the active and inactive calls. No stated cut-off is given here; in the data, active means growth inhibition above about 70%; inactive means the rest.

Experiments:
[1] = NCI Yeast Anticancer Drug Screen. Data for the wt2 strain (AID 169);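 further: 0% = growth of vehicle-treated yeast cultures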; conditions: S. cerevisiae wt2 strain growth inhibition, hits give high values
Summary of the method: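 Yeast cells were exposed to test compounds, and growth inhibition was measured relative to vehicle-treated controls.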

[2] = NCI Yeast Anticancer Drug Screen. Data for the sgs1 strain (AID 173);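 further: 0% = growth of vehicle-only control cultures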; conditions: S. cerevisiae sgs1 mutant, hits give high values
Summary of the method: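 Yeast mutant strains carrying defined defects in DNA damage repair or cell cycle control were exposed to test compounds. Growth inhibition was scored against vehicle-treated controls.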

[3] = NCI Yeast Anticancer Drug Screen. Data for the mlh1 rad18 strain (AID 175); conditions: S. cerevisiae mlh1 rad18 strain growth inhibition, hits give high values
Summary of the method: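 Growth inhibition of the yeast strain was measured after compound exposure and expressed relative to vehicle-treated controls. The strain carries defined defects in DNA damage repair.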

[4] = NCI Yeast Anticancer Drug Screen. Data for the rad18 strain (AID 177); conditions: S. cerevisiae rad18 mutant growth inhibition, hits give high values
Summary of the method: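 Yeast carrying a defined DNA damage repair alteration were exposed to compounds. Growth inhibition was expressed relative to vehicle-treated controls.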

[5] = NCI Yeast Anticancer Drug Screen. Data for the rad52 strain (AID 147);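 further: 0% = growth of vehicle-treated control cultures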; conditions: S. cerevisiae rad52 mutant growth inhibition, hits give high values
Summary of the method: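 Yeast strain carrying a DNA damage repair alteration was exposed to test compounds. Growth inhibition was measured relative to vehicle-treated controls.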

[6] = NCI Yeast Anticancer Drug Screen. Data for the wt1 strain (AID 149);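 further: 0% = growth of vehicle-treated wt1 cultures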; conditions: S. cerevisiae wt1 strain (SPY 50644) growth inhibition, hits give high values
Summary of the method: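 The wt1 strain was treated with compounds, and growth was compared with vehicle-treated cultures to give inhibition.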

[7] = NCI Yeast Anticancer Drug Screen. Data for the rad50EPP+ strain (AID 151);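 further: 0% = growth of vehicle-treated control cultures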; conditions: S. cerevisiae rad50 mutant strain, hits give high values
Summary of the method: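 Yeast strain carrying rad50 alteration (rad50EPP+) exposed to compounds; growth inhibition measured relative to vehicle-treated controls.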

[8] = NCI Yeast Anticancer Drug Screen. Data for the mgt1 strain (AID 153); conditions: S. cerevisiae mgt1 mutant growth inhibition, hits give high values
Summary of the method: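 Yeast mgt1 strain (DNA repair/cell-cycle alteration panel) exposed to compounds; growth inhibition measured relative to vehicle-treated controls.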

[9] = NCI Yeast Anticancer Drug Screen. Data for the rad50 strain (AID 155);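 further: 0% = growth of vehicle-only cultures of the same strain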; conditions: S. cerevisiae rad50 strain growth inhibition, hits give high values
Summary of the method: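 Cells are treated with compound, grown, and their growth is then scored against vehicle-only cultures of the same repair-deficient yeast strain.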

[10] = NCI Yeast Anticancer Drug Screen. Data for the mec2-1 strain (AID 157); conditions: S. cerevisiae mec2-1 strain, hits give high values
Summary of the method: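 mec2-1 yeast strain, carrying an alteration in DNA damage repair or cell cycle control, was exposed to compounds; growth inhibition was measured relative to vehicle-treated controls.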

[11] = NCI Yeast Anticancer Drug Screen. Data for the rad14 strain (AID 159);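 further: 0% = growth of vehicle-treated control cultures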; conditions: S. cerevisiae rad14 strain growth inhibition, hits give high values
Summary of the method: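 Readout: yeast growth inhibition, referenced to vehicle-only cultures. Strain bears a defined alteration in DNA damage repair.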

[12] = NCI Yeast Anticancer Drug Screen. Data for the sgs1 mgt1 strain (AID 161);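 further: 0% = growth of cultures given vehicle only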; conditions: S. cerevisiae sgs1 mgt1 strain, hits give high values
Summary of the method: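 This yeast growth screen uses a strain with defined DNA-repair lesions; compound-treated growth is compared with vehicle-treated growth.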

[13] = NCI Yeast Anticancer Drug Screen. Data for the CLN2oe strain (AID 163);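 further: 0% = growth of vehicle-only control cultures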; conditions: S. cerevisiae CLN2oe strain, hits give high values
Summary of the method: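 Yeast cells carrying a defined cell-cycle control alteration were exposed to test compounds. Growth inhibition was scored against vehicle-treated control cultures.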

[14] = NCI Yeast Anticancer Drug Screen. Data for the cln2 rad14 strain (AID 165);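 further: 0% = growth equal to vehicle treated cultures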; conditions: S. cerevisiae cln2 rad14 strain, hits give high values
Summary of the method: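 Yeast carrying cln2 and rad14 alterations (cell cycle control and DNA damage repair) were exposed to compounds. Growth inhibition was measured against vehicle-treated controls.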

[15] = NCI Yeast Anticancer Drug Screen. Data for the bub3 strain (AID 167); conditions: S. cerevisiae bub3 mutant strain, hits give high values
Summary of the method: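 Part of a panel of yeast mutants defective in DNA damage repair or cell cycle regulation. Each strain is grown with compound, and inhibition is calculated relative to solvent-treated cultures.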

[16] = NCI Yeast Anticancer Drug Screen. Data for the mlh1 strain (AID 171);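 further: 0% = growth of vehicle-treated control cultures of the same strain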; conditions: S. cerevisiae mlh1 strain growth inhibition, hits give high values
Summary of the method: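 Yeast carrying a defined genetic alteration in DNA damage repair or cell cycle control were exposed to test compounds. Growth inhibition was measured relative to vehicle-treated controls.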

[17] = at 5.0 µM (retest, dose inferred, filed as 0.5)
[18] = at 50.0 µM (retest, dose inferred, filed as 5.0)

Measured: growth inhibition

CCCCOP(=O)(CCCP(=O)(OCCCC)OCCCC)OCCCC
active: [1]; at 100.0 µM 96% | [2]; at 100.0 µM 93% | [4]; at 100.0 µM 95%
inactive: [1]; at 1.2 µM -2% | [1]; at 3.7 µM -5% | [1]; at 11.0 µM -4% | [1]; at 33.0 µM 0% | [2]; at 1.2 µM -3% | [2]; at 3.7 µM -1% | [2]; at 11.0 µM 0% | [2]; at 33.0 µM 5% | [3]; [17] -2% | [3]; [18] 17% | [3]; at 50.0 µM 42.2% | [4]; at 1.2 µM -7% | [4]; at 3.7 µM 0% | [4]; at 11.0 µM 5% | [4]; at 33.0 µM 8%

O=C(NNc1ccccc1)c1ccc(Cl)c(Cl)c1
active: [7]; at 100.0 µM 74% | [4]; at 100.0 µM 88%
inactive: [5]; at 1.2 µM -1% | [5]; at 3.7 µM 2% | [5]; at 11.0 µM 5% | [5]; at 33.0 µM 26% | [5]; at 100.0 µM 58% | [6]; at 1.2 µM 0% | [6]; at 3.7 µM -1% | [6]; at 11.0 µM 1% | [6]; at 33.0 µM 16% | [6]; at 100.0 µM 46% | [7]; at 1.2 µM -1% | [7]; at 3.7 µM 5% | [7]; at 11.0 µM 13% | [7]; at 33.0 µM 33% | [8]; at 1.2 µM -1% | [8]; at 3.7 µM -1% | [8]; at 11.0 µM 2% | [8]; at 33.0 µM 8% | [8]; at 100.0 µM 23% | [9]; at 1.2 µM 2% | [9]; at 3.7 µM 5% | [9]; [17] 4% | [9]; at 11.0 µM 11% | [9]; at 33.0 µM 21% | [9]; [18] -4% | [9]; at 50.0 µM 38.6% | [9]; at 100.0 µM 61% | [10]; at 1.2 µM -4% | [10]; at 3.7 µM -3% | [10]; [17] -9% | [10]; at 11.0 µM -5% | [10]; at 33.0 µM 2% | [10]; [18] 3% | [10]; at 50.0 µM 40.9% | [10]; at 100.0 µM 23% | [11]; at 1.2 µM -2% | [11]; at 3.7 µM -2% | [11]; at 11.0 µM 3% | [11]; at 33.0 µM 4% | [11]; at 100.0 µM 23% | [12]; [17] 5% | [12]; [18] 19% | [12]; at 50.0 µM 44.2% | [13]; at 1.2 µM -7% | [13]; at 3.7 µM -3% | [13]; at 11.0 µM 0% | [13]; at 33.0 µM 14% | [13]; at 100.0 µM 40% | [14]; [17] 31% | [14]; [18] 18% | [14]; at 50.0 µM 0.2% | [15]; at 1.2 µM -5% | [15]; at 3.7 µM -2% | [15]; [17] -5% | [15]; at 11.0 µM -7% | [15]; at 33.0 µM 2% | [15]; [18] 13% | [15]; at 50.0 µM 30.3% | [15]; at 100.0 µM 14% | [16]; at 1.2 µM -2% | [16]; at 3.7 µM -3% | [16]; at 11.0 µM -3% | [16]; at 33.0 µM 8% | [16]; at 100.0 µM 47% | [2]; at 1.2 µM -3% | [2]; at 3.7 µM -3% | [2]; at 11.0 µM -1% | [2]; at 33.0 µM 17% | [2]; at 100.0 µM 47% | [3]; [17] 6% | [3]; [18] 61% | [3]; at 50.0 µM 44.9% | [4]; at 1.2 µM 2% | [4]; at 3.7 µM 4% | [4]; at 11.0 µM 6% | [4]; at 33.0 µM 37%
